About 79,000 compounds went through this panel and 15% of them were active in at least one assay; those are over-represented in the sample as a whole. Unmarked numbers belong to inactive results. Active and inactive are the calls of the source. No stated cut-off is given here; in the data, active means growth inhibition above about 70%; inactive means the rest. Residues, ends and D or L forms follow the SMILES beside them. *: point of attachment. Fmoc = O=C(OCC1c2ccccc2-c2ccccc21)*; Boc = CC(C)(C)OC(=O)*
Assay: NCI Yeast Anticancer Drug Screen. Data for the rad18 strain (AID 177)
Details: S. cerevisiae rad18 mutant growth inhibition; at 11.0 µM; active compounds read high
Outline: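 Yeast carrying a defined DNA damage repair alteration were exposed to compounds. Growth inhibition was expressed relative to vehicle-treated controls.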

Compound | growth inhibition
CC(C)OP(=O)(OC(C)C)/C(Cl)=N/Nc1ccc([N+](=O)[O-])cc1 | 85% (active)
O=[N+]([O-])c1cc(Cl)ccc1S(=O)(=O)c1ccc(Cl)cc1[N+](=O)[O-] | 63%
CCCCCCNCCCNc1c2cc(OC)ccc2nc2cccc([N+](=O)[O-])c12 | 93% (active)
N#CCC(=O)N/N=C(\c1ccccc1)C(c1ccccc1)C1(O)C(=O)Nc2c(Cl)ccc(Cl)c21 (centres undefined) | 15%
CN(C)CCNCCCNc1c2ccccc2nc2cccc([N+](=O)[O-])c12 | 96% (active)
CCC[CH2][Ge]([CH2]CCC)([CH2]CCC)[O]C(=O)C(O)c1ccccc1 (centres undefined) | 55%
COc1ccc(-c2cc(-c3cc(C)cc(Cl)c3O)nc3[nH]c(=S)[nH]c(=S)c23)cc1 | -16%
O=[N+]([O-])c1ccc(/C=C\c2ccc3c(c2)OCO3)c([N+](=O)[O-])c1 | 11%
O=C1c2ccccc2N2OC3(N4CCCC4)CCCCC3C12c1ccccc1 (centres undefined) | -7%
CC(C)OC(=O)NNc1cc(Cl)ccc1Cl | 69%
Cc1oc2ccccc2c(=O)c1Cn1nnc2ccccc21 | 1%
CC1(C)OC(=O)C(=Cc2ccc([N+](=O)[O-])s2)C(=O)O1 | 32%
CCN(CC)CCCNc1ccc([N+](=O)[O-])c2nc3ccc(OC)cc3c(NCCCN(CC)CC)c12 | 6%
COc1cccc(/C=C2\S/C(=N/Nc3nc(-c4ccc([N+](=O)[O-])cc4)cs3)NC2=O)c1O | 72% (active)
OC(Cc1cccc2ccccc12)CN1CCC(c2ccccc2)CC1 (centres undefined) | 54%
C1=CCN([B-](c2ccccc2)[C+]2CCCCC2)C=C1 | 2%
O=[N+]([O-])c1cc[n+]([O-])c(Cl)c1 | -5%

Compound | growth inhibition
CCCNC(=O)OCc1c(COC(=O)NCCC)c(-c2ccc(Cl)c(Cl)c2)n2c1CCC2 | 2%
CC1(C)CC(=O)C(C(=O)Nc2cccs2)=C(O)C1 | 7%
O=C(NO)c1coc2ccccc2c1=O | 2%
COc1ccc(C(C)c2cc3c(cc2OCC(C)=O)OCO3)cc1 (centres undefined) | 6%
O=S(=O)(c1ccccc1)N1CN2CN(C1)CN(S(=O)(=O)c1ccccc1)C2 | -19%
CC1=NN(C(=O)c2ccccc2O)C(=O)/C1=C/c1ccco1 | 48%
O=C1C=C(Br)C(=O)c2ccccc21 | 82% (active)
C[N+](C)([O-])CCCNc1c2ccccc2nc2cccc([N+](=O)[O-])c12 | 96% (active)
Cc1cccc2c(NCCCN(C)C)c3c([N+](=O)[O-])ccc(C)c3nc12 | 96% (active)
OC1(c2ccccc2)C2CC=CC2C1(c1ccccc1)c1ccccc1 (centres undefined) | -4%
C[n+]1c(-c2ccc(/C=N/NC(=O)c3ccc(C(=O)N/N=C/c4ccc(-c5cn6ccccc6[n+]5C)cc4)cc3)cc2)cn2ccccc21 | 55%
CCN(CC)CCC(=O)Nc1ccc2sc3ccccc3c(=O)c2n1 | -1%
O=[N+]([O-])c1ccc2nc(=S)[nH]n2c1 | 2%
O=C(c1ccccc1)[C@H]1Nc2ccc(Cl)cc2[C@H]2OCCC[C@@H]12 | -10%
COc1cc([N+](=O)[O-])c2ncccc2c1Br | 93% (active)
O=S(=O)(c1cccc(C(F)(F)F)c1)N1c2ccccc2-n2cccc2C1c1cccnc1 (centres undefined) | 85% (active)
CC(C)(C)OC(=O)NCCCCC(NC(=O)C(Cc1c[nH]c2ccccc12)NC(=O)OCC1c2ccccc2-c2ccccc21)C(=O)O (centres undefined) (Fmoc-Trp-Lys(Boc)-OH; configuration not given here) | -2%

— PubChem BioAssay (NCI)
